MITF TRPM1 HTS: activators of MITF-driven TRPM1 promoter activity in SK-MEL-5 cells; SK-MEL-5 TRPM1-promoter luciferase, 24 h; % of positive control, neutral wells = 0; actives 0.75% (n = 300,000); activation, % at 12.5 µM;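 active means mean activation of at least 80% with every replicate also reaching 80%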;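 further: 0% = neutral control wells and 100% = parthenolide positive control wells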
HIV Env fusion: inhibitors of HIV Env-mediated cell fusion; actives 1.1% (n = 360,000); inhibition, % at 12.3 µM; HeLa-JRFL Env/CEM21 cell fusion, luciferase;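 active means mean replicate inhibition score of at least 50 and every replicate individually at or above 50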;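 further: 0% = plate neutral controls and 100% = maraviroc near 300 nM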
CFTR F508del cor: correctors of CFTR F508del function in bronchial epithelial cells. AID 720511. CFBE cells, YFP halide quenching; stimulated with forskolin plus potentiator P3; % fluorescence drop versus neutral controls. activity (quench increase), % at 7.58 µM. actives 0.36% (n = 350,000);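 active means mean added fluorescence quench of at least 8% versus neutral control, with both replicates also reaching 8%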;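 further: cells transiently co-express mutant CFTR-F508del with the halide-sensitive YFP; corrector assay measuring rescue of mutant channel to the surface after 24 h compound exposure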
Wnt bcat act: activates Wnt/beta-catenin signaling in a reporter cell assay. activator, plate reader. activation, % at 9.35 µM. actives 1.2% (n = 300,000); in the data active means activation above about 30%, passing the limit was not always enough;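 further: 0% = neutral control wells and 100% = positive control wells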
INS-1E GSIS act: GLuc luminescence reporter in INS-1E cells, primary screen for activators of glucose-dependent secretion of insulin; INS-1E GLuc reporter insulin secretion, 2-3 h; activation, % at 16.6 µM; actives 0.61% (n = 370,000); AID 743287;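 active means lowest replicate activation of at least 40%, so every replicate reaches that level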;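 further: 0% = median of neutral control wells and 100% = median of IBMX positive control wells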
An asterisk follows results filed as active; i = inactive; · = no result given; [ ] = remark or other dose. Sampled rows, rich in hits. Any-hit rate of the full collection: about 2.7%.

SMILES	MITF TRPM1 HTS	HIV Env fusion	CFTR F508del cor	Wnt bcat act	INS-1E GSIS act
O=[N+]([O-])c1ccc(N/N=C/c2cccs2)nc1	109*	-79	-4	56*	13
C[C@H]1CCCCO[C@H](CN(C)Cc2ccc(C(F)(F)F)cc2)[C@@H](C)CN([C@@H](C)CO)C(=O)c2cc(NC(=O)Nc3ccc(F)cc3)ccc2O1	·	58*[16.7 µM]	0	·	-7
Cc1ccc(CSCCNC(=O)CN(c2cccc([N+](=O)[O-])c2)S(C)(=O)=O)cc1	8	55*	-2	-2	5
COC(=O)c1c(C)oc(C)c1S(=O)(=O)NC(c1ccccc1)c1ccccc1	-15	68*	-1	-1	-40
Cc1noc(C)c1S(=O)(=O)N(C)C[C@H]1Oc2c(NC(=O)c3cnccn3)cccc2C(=O)N([C@@H](C)CO)C[C@H]1C	·	·	1	·	8
C[C@@H]1CN([C@@H](C)CO)C(=O)c2cc(NC(=O)CCCN(C)C)ccc2O[C@@H](C)CCCCO[C@H]1CN(C)S(=O)(=O)c1cccs1	·	-21[16.7 µM]	-1	·	8
C[C@H]1CN([C@@H](C)CO)C(=O)c2c(c3ccccc3n2C)-c2ccccc2CO[C@H]1CN(C)S(=O)(=O)c1cn(C)cn1	·	-10[16.7 µM]	-3	·	8
COc1ccccc1C(=O)Nc1ccc2c(c1)OC[C@H](C)N(C(C)=O)C[C@@H](C)[C@H](OC)CN(C)C2=O	·	14[16.7 µM]	2	·	-4
Cc1nn(-c2ccccc2)c(C)c1/C=N/n1c(-c2ccc(C(C)(C)C)cc2)n[nH]c1=S	6	·	·	·	·
COC(=O)[C@]12C[C@H](CC(=O)NCc3ccc(OC)c(OC)c3)C(=O)N(CCC3=CCCCC3)C1=C[C@H](C(C)(C)C)O[C@@H]2C	·	82*	-1	-16	-10
CN(C)c1ccc(N/C=C/C(=O)C(C)(C)C)cc1	12	·	·	·	·
CCCc1cn([C@H]2C[C@@H]3O[C@H](CO)CC[C@@H]3O[C@@H]2CCc2ccc(-c3ccccc3C#N)cc2)nn1	·	·	2	·	·
CCN1CCN(Cc2c3ccccc3cc3ccccc23)CC1	20	4	0	49*	5
CO[C@H]1CN(C)C(=O)c2ccc(NC(C)=O)cc2OC[C@H](C)N(Cc2ccccc2F)C[C@@H]1C	·	·	-3	·	6
CO[C@H]1CN(C)C(=O)c2ccc(NC(=O)C3CC3)cc2OC[C@H](C)NC[C@H]1C	·	·	-3	·	5
CCOC(=O)c1cnn(-c2nc(-c3ccccc3)cs2)c1C(F)(F)F	14	·	·	·	-25
N/C(=N\OC(=O)COc1ccccc1)c1ccccn1	49	-18	·	48*	-12
C[C@H]1CN([C@@H](C)CO)C(=O)Cc2cc(NC(=O)C3CC3)ccc2O[C@H]1CN(C)S(=O)(=O)c1cccs1	·	34[16.7 µM]	2	·	2
CN(C)CCNc1ncnc2c1sc1nc(N3CCOCC3)c3c(c12)CC(C)(C)SC3	·	46	·	-9	·
CCOC(=O)c1cn[nH]c1NC(=S)Nc1ccc(Cl)cc1	·	i	-2	36*	-8
O=[N+]([O-])c1ccc(/C=N/n2c(-c3ccccc3)n[nH]c2=S)cc1	9	-5	-1	-1	43*
O=C(NCC1CCCO1)C1CC(c2ccccc2Cl)=NO1 (stereo not given)	12	-33	·	·	3
Cc1nn(-c2ccc(N3CCCCC3)nn2)c(C)c1CCC(=O)Nc1cccc(F)c1	97*	-66	-2	19	-15
COCC#Cc1ccc2c(c1)O[C@H](CN(C)Cc1cccnc1)[C@H](C)CN([C@@H](C)CO)S2(=O)=O	·	5[16.7 µM]	·	·	15
Cc1nc(COC(=O)c2c(C)nn(-c3ccccc3)c2C)cs1	86*	-31	·	28	·
SMILES	MITF TRPM1 HTS	HIV Env fusion	CFTR F508del cor	Wnt bcat act	INS-1E GSIS act
O=[N+]([O-])c1ccccc1S(=O)(=O)N1CCN(Cc2ccc(OCCO)cc2)CC1	·	-5[16.7 µM]	2	·	·
COc1ccccc1NC(=O)N1CC(=O)N2[C@H](CO)[C@@H](c3ccc(C#CCC(C)C)cc3)[C@H]2C1	·	·	·	·	1
COc1ccc(C(=O)/C=C/c2ccc(C)cc2)c(OC(=O)c2ccc([N+](=O)[O-])cc2)c1	28	-160	·	13	·
COc1c(C=O)c2c(c(OC)c1OC)-c1ccc(OC)c(=O)cc1C(NC(C)=O)CC2 (stereo not given)	-39	-45	11*	-6	-7
COc1cccc(NC(=O)c2cccc(Cl)c2)c1	104*	-68	2	41*	-8
CCCc1nc2oc3ccccc3c(=O)c2c(=O)n1-c1ccccc1	·	-31	0	15	-5
O=C(Cc1ccccc1)N1CC2(C1)[C@H](c1ccccc1)[C@@H](CO)N2S(=O)(=O)Cc1ccccc1	·	·	3	·	-2
Cc1ccc(CN(C(=O)c2cccs2)C2CCS(=O)(=O)C2)cc1 (stereo not given)	7	5	2	0	57*
CCc1ccc(NC(=O)c2cnn3ccccc23)cc1	-49	27	2	-3	·
C[C@@H]1CCCCO[C@@H](CN(C)Cc2ccncc2)[C@H](C)CN([C@H](C)CO)C(=O)c2cc(NC(=O)C3CCCCC3)ccc2O1	·	-1[16.7 µM]	4	·	-10
Cc1cc2[nH]c3ccccc3c2c(C)n1	-10	-18	·	·	14
OC1(c2ccc(OC(F)F)cc2)CSC(=Nc2cccnc2)N1C1CC1 (stereo not given)	-33	75*	·	-13	·
C[C@@]12C(=O)OC(=O)[C@]1(C)C1CCC2O1	-79	105*	-5	-3	-23
C[C@@H]1CCCCO[C@H](CN(C)Cc2ccncc2)[C@H](C)CN([C@@H](C)CO)C(=O)c2cc(NC(=O)CCCN(C)C)ccc2O1	·	22[16.7 µM]	-1	·	24
C[C@H](CO)N1C[C@H](C)[C@@H](CN(C)S(=O)(=O)c2ccc(F)cc2)Oc2ccc(NC(=O)Nc3ccccc3)cc2CC1=O	·	-13[16.7 µM]	-1	·	-7
Cc1ccc(OCC(=O)O/N=C(\N)c2ccncc2)c(C)c1	161*	-87	1	20	-9
Cc1cc(=O)[nH]c2c1c(C)nn2C1CCCC1	3	-8	·	2	53*
OCCCNc1ncnc2scc(-c3ccc(Cl)cc3)c12	2	62*	-1	-4	90*
COC(=O)C1=C(C(=O)OC)[C@]2([C@H]3CC=CCN[C@@H](Cc4ccccc4)C(=O)N3Cc3ccccc3)C=C[C@H]1O2	-11	58*	6	-12	-1
O=C(Nc1cccc(Cl)c1)Nc1cccc(Cl)c1	46	52*	·	4	·
O=S(=O)(c1ccccc1)n1ccc(-c2cnc(-c3ccccc3)s2)n1	98*	-139	·	45*	-25
CCc1cc(CNC(=O)CCc2nnc(CCCc3ccccc3)o2)on1	89*	-31	-1	43*	11
Cc1ccccc1-n1c(-c2ccc(=O)[nH]n2)n[nH]c1=S	-4	0	1	0	0
O=c1c(C(c2ccccc2)c2c(O)sc3ccccc3c2=O)c(O)sc2ccccc12	5	-1	·	-6	56*
c1ccc(C[n+]2c(-c3ccccc3)csc2Nc2ccccc2)cc1	4	·	3	1	5
COc1ccc(S(=O)(=O)N2CC[C@@H]3[C@H](CO)N(C)c4ccc(-c5ccc(F)cc5)cc4[C@@H]32)cc1	·	·	11*	·	-39
CC(C)Nc1nc(Nc2ccc(C(N)=O)cc2)c2sccc2n1	·	12	6	6	70*
